Laboratory results reported in PubChem BioAssay AID684 (PCMD, 2007).
Hit rate of the full screen: of about 62,000 compounds, about 95 (0.2%) were called active. Shown is part of a subset that was picked to be rich in actives. A number with no mark means an inactive call. No stated cut-off is given here; in the data, active means inhibition above about 20% (passing the limit was not always enough); inactive means the rest.

Each molecule was assayed against Coagulation factor XII (Homo sapiens) (UniProt P00748) (assay: human factor XIIa inhibitors, primary screen, biochemical, pooled compound mixtures, fluorogenic substrate (AID 684;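 further: 0% = enzyme without compound and 100% = no enzyme blank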)). Settings: purified FXIIa, at 5 µM, hits give high values.
Coagulation factor XII (Homo sapiens), sequence (P00748 20-372 limits assumed): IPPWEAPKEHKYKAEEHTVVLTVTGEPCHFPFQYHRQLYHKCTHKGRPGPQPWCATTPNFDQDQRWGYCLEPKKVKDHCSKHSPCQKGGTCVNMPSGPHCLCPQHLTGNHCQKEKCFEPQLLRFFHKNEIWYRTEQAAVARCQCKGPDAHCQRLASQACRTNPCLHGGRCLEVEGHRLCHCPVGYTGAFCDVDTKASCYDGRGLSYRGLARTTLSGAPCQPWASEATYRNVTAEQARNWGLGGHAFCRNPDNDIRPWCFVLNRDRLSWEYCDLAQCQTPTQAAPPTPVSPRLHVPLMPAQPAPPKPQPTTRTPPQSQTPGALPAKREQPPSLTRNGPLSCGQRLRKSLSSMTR
Coagulation factor XII (Homo sapiens), sequence (P00748 373-615 limits assumed): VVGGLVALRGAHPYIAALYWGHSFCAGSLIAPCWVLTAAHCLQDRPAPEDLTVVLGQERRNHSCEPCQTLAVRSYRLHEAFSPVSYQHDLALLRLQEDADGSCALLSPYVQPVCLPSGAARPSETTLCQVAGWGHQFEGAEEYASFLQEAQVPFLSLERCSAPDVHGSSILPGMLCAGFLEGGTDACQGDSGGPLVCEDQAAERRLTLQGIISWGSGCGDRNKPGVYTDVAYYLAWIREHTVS

**Q.** Which inhibition does the source give for Cc1c(NC(=O)c2coc(=O)c(Br)c2)c(=O)n(-c2ccccc2)n1C here?
**A.** Its inhibition is -0.015%.

**Q.** With CCN(CC)c1ccc2cc(C(=O)O)c(=O)oc2c1 as the molecule, how does the inhibition read?
**A.** The inhibition was -2.87%.

**Q.** COc1cccc(-c2nnc(N(C)C(=O)c3ccno3)s2)c1 was tested. Which inhibition did it give?
**A.** The inhibition was 7.52%.

**Q.** With CC/C(=N\O)C(C)(C)/[N+]([O-])=C/c1ccc(Br)cc1 as the molecule, how does the inhibition read?
**A.** Its inhibition is 8.49%.

**Q.** How did the inhibition turn out when COc1ccc(C2C3=C(CC(C)(C)CC3=O)Oc3ncn4nc(-c5cccnc5)nc4c32)cc1OC (stereo not given) was run?
**A.** The inhibition was 10.1%.

**Q.** COc1ccc(OC)c2[nH]c(=O)c(CCNC(=O)C(C)(C)C)cc12 was tested. Which inhibition did it give?
**A.** The inhibition was -10.9%.

**Q.** For Cc1csc(NC(=O)CN2CCCCCC2)n1, which inhibition is on record?
**A.** Its inhibition is 7.17%.

**Q.** How did the inhibition turn out when C=CCn1cnc2scc(-c3ccccc3)c2c1=O was run?
**A.** The inhibition was 12.3%.

**Q.** Which inhibition does the source give for O=C(c1cc(-c2ccccc2O)on1)N1CCCC1 here?
**A.** Its inhibition is -13.8%.

**Q.** Which inhibition does the source give for CCOC(=O)N1CCN(S(=O)(=O)c2cc(Br)cc3c2N(C(=O)C2CC2)CC3)CC1 here?
**A.** Its inhibition is 2.7%.

**Q.** For Cn1c(=NC(=O)C2CC2)sc2cc(F)cc(F)c21, which inhibition is on record?
**A.** The inhibition was 6.96%.

**Q.** How did the inhibition turn out when CC(=O)Oc1ccc(C)cc1N1C(=O)c2ccc(C(=O)O)cc2C1=O was run?
**A.** Its inhibition is 9.34%.

**Q.** With CCN(CC)P(=O)(C(NC(=O)OC)C(F)(F)C(F)(F)C(F)(F)C(F)F)N(CC)CC (stereo not given) as the molecule, how does the inhibition read?
**A.** The inhibition was 0.97%.

**Q.** Which inhibition does the source give for CC(=O)Nc1ccc(S(=O)(=O)N2CCC(N(C)CCC(C)C)CC2)cc1 here?
**A.** The inhibition was -1.44%.

**Q.** For CCN1CCCC1CNC(=O)Cn1cnc2ccc(S(=O)(=O)N3CCC(C)CC3)cc2c1=O (stereo not given), which inhibition is on record?
**A.** Its inhibition is 9.9%.

**Q.** With Cc1ccc(S(=O)(=O)c2c(N)n(C)c3nc4ccccc4nc23)cc1 as the molecule, how does the inhibition read?
**A.** The inhibition was -4.52%.

**Q.** Which inhibition does the source give for O=C(Nc1cccc2cccnc12)c1cccc(N2C(=O)CCC2=O)c1 here?
**A.** The inhibition was 8.88%.

**Q.** With Cc1ccc2[nH]c(=O)c(-c3nc4c(C)cccn4c3NCc3ccco3)cc2c1 as the molecule, how does the inhibition read?
**A.** Its inhibition is -0.355%.

**Q.** COc1ccc(S(=O)(=O)N2CCCC(C(=O)Nc3ccc(NC(=O)c4ccccn4)cc3)C2)cc1 (stereo not given) was tested. Which inhibition did it give?
**A.** Its inhibition is 9.91%.

**Q.** With CCCN1C(=O)C(NS(=O)(=O)c2ccc(N)cc2)(C(F)(F)F)C(C(=O)OC)=C1C (stereo not given) as the molecule, how does the inhibition read?
**A.** Its inhibition is 4.13%.

**Q.** For C=CCn1c(CSc2nc3ccccc3s2)nnc1SCC(=O)NCc1ccco1, which inhibition is on record?
**A.** Its inhibition is -0.43%.

**Q.** How did the inhibition turn out when Cc1ccccc1C(OCC(O)CN1CCCCC1CCO)c1ccccc1 (stereo not given) was run?
**A.** The inhibition was 4.15%.

**Q.** With Cc1nc2ccc(S(=O)(=O)NCC(=O)NCCN3CCCCC3C)cc2s1 (stereo not given) as the molecule, how does the inhibition read?
**A.** The inhibition was 9.34%.

**Q.** With O=C(O)c1ccc(COCC(F)(F)F)cc1 as the molecule, how does the inhibition read?
**A.** The inhibition was 7.12%.

**Q.** For Cc1ccc(S(=O)(=O)C2(S(=O)(=O)c3ccc(C)cc3)CCCC2)cc1, which inhibition is on record?
**A.** The inhibition was 5.75%.

**Q.** OCCNCCCCOc1ccccc1F was tested. Which inhibition did it give?
**A.** The inhibition was -11.6%.

**Q.** Which inhibition does the source give for O=C(NCc1cccnc1)c1ccc(CS(=O)(=O)c2ccc(Br)cc2)o1 here?
**A.** Its inhibition is -21.3%.

**Q.** Cc1cccc(NC(=O)CSc2nnc(NC(=O)CN3CCOCC3)s2)c1 was tested. Which inhibition did it give?
**A.** Its inhibition is 0.94%.

**Q.** How did the inhibition turn out when N#Cc1ccc(CSc2nnc(-c3ccccn3)n2-c2ccc(Cl)cc2)cc1 was run?
**A.** Its inhibition is -14.6%.

**Q.** How did the inhibition turn out when N#Cc1c(N)sc2c1CCN(C(=O)OCc1ccccc1)C2 was run?
**A.** The inhibition was -18%.

**Q.** How did the inhibition turn out when c1nnc2c3c4c(sc3ncn12)CCC4 was run?
**A.** Its inhibition is -20.4%.

**Q.** O=C(CNC(=O)c1ccc(Cl)cc1Cl)NCC(=O)Nc1ccccc1N1CCOCC1 was tested. Which inhibition did it give?
**A.** The inhibition was 6.48%.

**Q.** CC1(C)CC(=O)c2sc(N)nc2C1 was tested. Which inhibition did it give?
**A.** The inhibition was 4.78%.

**Q.** For CCN1C(=O)/C(=C\N2CCN(c3cccc(Cl)c3)CC2)SC1=S, which inhibition is on record?
**A.** The inhibition was 20.4% (active).

**Q.** For COc1cccc(NC(=O)c2ccccc2SC)c1, which inhibition is on record?
**A.** The inhibition was -1.39%.

**Q.** Which inhibition does the source give for CC(=O)Oc1ccc2c(C)c(CC(C)O)c(=O)oc2c1 (stereo not given) here?
**A.** The inhibition was 9.88%.

**Q.** How did the inhibition turn out when Cn1cc(S(=O)(=O)N2CCC(Cc3ccccc3)CC2)c(=O)n(C)c1=O was run?
**A.** The inhibition was -15.8%.

**Q.** For CC(C)Oc1ccc(C2NC(=O)NC2=O)cc1 (stereo not given), which inhibition is on record?
**A.** Its inhibition is -16.2%.

**Q.** With CCOC(=O)N1CCC(NC(=O)c2cnn3ccccc23)CC1 as the molecule, how does the inhibition read?
**A.** Its inhibition is 2.9%.

**Q.** With Cc1ccc(Nc2cc(=O)n(C3CCCCC3)c(=O)[nH]2)cc1C as the molecule, how does the inhibition read?
**A.** Its inhibition is 5.68%.

**Q.** CCCC(C)n1[nH]c(=O)c2c(C)cc(C)nc21 (stereo not given) was tested. Which inhibition did it give?
**A.** Its inhibition is 3.26%.

**Q.** For CCCC(NS(=O)(=O)c1ccc(OC)cc1)C(=O)O (stereo not given), which inhibition is on record?
**A.** The inhibition was 10.4%.

**Q.** Which inhibition does the source give for COc1ccc(NC(=O)CN(C)S(=O)(=O)c2ccccc2)cc1OC here?
**A.** Its inhibition is 19.2%.

**Q.** Which inhibition does the source give for CC(C)C(=O)Nc1c(C(=O)c2ccc(F)cc2)oc2ccccc12 here?
**A.** The inhibition was -2.16%.

**Q.** With CCn1c(SCC(=O)c2ccc(Cl)s2)nnc1-c1cccs1 as the molecule, how does the inhibition read?
**A.** Its inhibition is 7.99%.

**Q.** How did the inhibition turn out when CCCCn1c(=S)[nH]c2ncccc2c1=O was run?
**A.** Its inhibition is 4.05%.

**Q.** How did the inhibition turn out when CCC(=O)N1CCN=C1SCc1ccc(F)cc1 was run?
**A.** Its inhibition is 11.4%.

**Q.** How did the inhibition turn out when COc1ccc(N2CC(C)Cn3c2nc2c3c(=O)n(Cc3ccccc3F)c(=O)n2C)c(OC)c1 (stereo not given) was run?
**A.** The inhibition was 10.8%.

**Q.** Cc1ccc2c(c1)C(O)(CC(=O)c1cccnc1)C(=O)N2 (stereo not given) was tested. Which inhibition did it give?
**A.** The inhibition was 10.7%.

**Q.** With Cc1ccc(-c2nn(-c3ccccc3)cc2CN(Cc2ccccc2)C(=O)CCC(=O)O)o1 as the molecule, how does the inhibition read?
**A.** Its inhibition is 1.27%.
